SMILES strings stand for the structures. Values without a mark were called inactive. Inconclusive results are not listed. Activity calls are given as the source filed them. Unless noted, calls follow the shape of the dose curve; as a rule, active = well fitted curve in the direction sought with a large enough effect in the repeat runs; inconclusive = weak or mixed curves; inactive = no such curve, though single readings can be large; an effect the other way counts as inactive or inconclusive.

Assay [1] in a line: qHTS RealTime-Glo MT Cell Viability Assay in HEK293 cells - 0 hour (AID 1224880). Also: top concentration of the series differs between compounds; nearly all actives have a fitted effect of over 45% in size. A digest of the protocol: (§1)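 Viable HEK293 cells reduce a cell-permeant prosubstrate; the product diffuses out and is consumed by NanoLuc in the medium to give light. Compounds went in after a 5 h incubation and plates were read over the treatment course.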
Assay [2] can be described thus: A CellTox Green Cytotoxicity Assay to monitor cytotoxicity in HEK293 cells - 32 hour (AID 1224881). Also: nearly all actives have a fitted effect of over 40% in size. The method in brief:
(§2)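 Fluorescence intensity, read at 0, 8, 16, 24, 32 and 40 h of compound treatment, reflected dye binding to DNA of dead HEK293 cells; compounds (23 nL, DMSO) were added 5 h after plating cells with reagent.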

Assay [3] can be described thus: A CellTox Green Cytotoxicity Assay to monitor cytotoxicity in HepG2 cells - 0 hour (AID 1224882). Also: nearly all actives have a fitted effect of over 35% in size. The method in brief: (§3)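 Using 1536-well format, dye-containing HepG2 suspension was seeded, allowed 5 h at 37 C/5% CO2, dosed by pintool with compounds, positive and negative controls, and imaged for fluorescence across 40 h.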
Assay [4] can be described thus: A CellTox Green Cytotoxicity Assay to monitor cytotoxicity in HepG2 cells - 32 hour (AID 1224883). Also: nearly all actives have a fitted effect of over 50% in size. The method in brief:
as §3

Assay [5] in a line: A CellTox Green Cytotoxicity Assay to monitor cytotoxicity in HEK293 cells - 8 hour (AID 1224884). Also: nearly all actives have a fitted effect of over 35% in size. The method in brief: as §2
Assay [6] in a line: qHTS RealTime-Glo MT Cell Viability Assay in HepG2 cells - 16 hour (AID 1224885). Also: nearly all actives have a fitted effect of over 50% in size. A digest of the protocol:
(§4)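 qHTS, HepG2, 600 cells/well, RealTime-Glo (NanoLuc + prosubstrate) added with cells; 5 h preincubation; DMSO compound addition; 37 C; luminescence at 0/8/16/24/32/40 h.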

The nature of assay [7]: qHTS RealTime-Glo MT Cell Viability Assay in HEK293 cells - 24 hour (AID 1224886). Also: nearly all actives have a fitted effect of over 50% in size. Also: potency is read from the fitted curve at half-maximal effect. A digest of the protocol:
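Assay medium contained NanoLuc luciferase plus cell-permeant prosubstrate, added with HEK293 cells at 600 cells/well. After 5 h at 37 C/5% CO2 compounds were added; plates stayed at 37 C for 40 h with serial luminescence reads.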

A short description of assay [8]: qHTS RealTime-Glo MT Cell Viability Assay in HEK293 cells - 8 hour (AID 1224887). Also: nearly all actives have a fitted effect of over 50% in size. Also: potency is read from the fitted curve at half-maximal effect. The method in brief: as §1
Assay [9] in a line: A CellTox Green Cytotoxicity Assay to monitor cytotoxicity in HEK293 cells - 16 hour (AID 1224888). Also: nearly all actives have a fitted effect of over 35% in size. The method in brief:
as §2

Assay [10] in a line: qHTS RealTime-Glo MT Cell Viability Assay in HepG2 cells - 0 hour (AID 1224889). Also: nearly all actives have a fitted effect of over 50% in size. A digest of the protocol: as §4
The nature of assay [11]: A CellTox Green Cytotoxicity Assay to monitor cytotoxicity in HepG2 cells - 8 hour (AID 1224890). Also: nearly all actives have a fitted effect of over 45% in size. A digest of the protocol: as §3
A short description of assay [12]: qHTS assay to identify small molecule antagonists of the estrogen receptor alpha (ER-alpha) signaling pathway using the BG1 cell line in the presence of 0.1 nM 17-beta-estradiol - cell viability counter screen (AID 1259241). Also: nearly all actives have a fitted effect of over 40% in size. A digest of the protocol: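 Measures cytotoxicity alongside the ER-alpha antagonist readout: VM7Luc4E2 cells, charcoal-stripped serum, 0.1 nM 17beta-estradiol final, 22 hr compound incubation at 37C, CellTiter-Fluor fluorescence.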

Assay [13] can be described thus: qHTS assay to identify small molecule antagonists of the androgen receptor (AR) signaling pathway using the MDA cell line in the presence of 0.5 nM R1881 - cell viability counter screen (AID 1259242). Also: nearly all actives have a fitted effect of over 45% in size. The method in brief: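 Viability of MDA-kb2 cells was multiplexed with the luciferase AR readout; after 16 hr with compounds and R1881 at 0.5 nM final, CellTiter-Fluor fluorescence was recorded.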

Assay [14] concerns the target Estrogen receptor (Homo sapiens) (UniProt P03372). The assay is described as follows: qHTS assay to identify small molecule antagonists of the estrogen receptor alpha (ER-alpha) signaling pathway using the BG1 cell line in the presence of 0.1 nM 17-beta-estradiol (AID 1259244). Also: nearly all actives have a fitted effect of over 50% in size. The method in brief:
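Estradiol at 0.1 nM (final) stimulates the endogenous ER-alpha of VM7Luc4E2 cells carrying an ERE-driven luciferase; compounds are co-incubated 22 h at 37C and luciferase output quantified by luminescence.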

Assay [15] in a line: qHTS assay to identify small molecule HDAC inhibitors (AID 1259364). Also: potency is read from the fitted curve at half-maximal effect.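 Also: wild-type HCT-116 cells with endogenous class I/II HDAC activity; nearly all actives have a fitted effect of over 45% in size.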 The method in brief:
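Read-out: luminescence of HDAC-Glo I/II reagent, 30 min RT, reflecting class I/II deacetylase activity in whole HCT-116 cells pre-exposed 2 h to DMSO-dissolved compounds.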

Assay [16] in a line: qHTS assay to identify small molecule HDAC inhibitors - cell viability counter screen (AID 1259365). The method in brief: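 Following a 2hr exposure of overnight-plated wild-type HCT-116 cells to DMSO-delivered compounds, CellTiter-Glo was added and luminescence recorded after 30min at room temperature.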
The nature of assay [17]: qHTS assay to identify small molecule antagonists of the sonic hedgehog signaling (Shh) pathway - cell viability counter screen (AID 1259367). Also: nearly all actives have a fitted effect of over 55% in size. A digest of the protocol: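 NIH/3T3-derived Gli1-Luc reporter cells, 2,000/well, plated 4 hr before compound addition, then stimulated with conditioned medium for 24 hr at 37C. Viability measured in the same wells by CellTiter-Fluor fluorescence, reagent added at 23 hr for 1 hr.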

The nature of assay [18]: qHTS assay to identify small molecule phospholipidosis (PLD) inducers (AID 1259344; active = well fitted curve in the direction sought with a large enough effect; an effect the other way counts as inactive or inconclusive). The method in brief:
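HepG2 cells, 900/well, treated with compound plus LipidTOX Red for 24 h at 37 C; amiodarone positive and DMSO negative controls. Fixed with paraformaldehyde/Hoechst, then high-content imaging scored LipidTOX pit count and integrated intensity per well and per cell.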

Assay [19] is described as follows: qHTS assay to identify small molecule agonists of the sonic hedgehog signaling (Shh) pathway - cell viability counter screen (AID 1259366). Also: nearly all actives have a fitted effect of over 50% in size. A digest of the protocol:
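After a 4hr attachment at 37C, NIH/3T3 cells bearing an integrated Gli1-driven luciferase reporter were dosed with compounds. Treatment lasted 24hr, with the final hour including CellTiter-Fluor for a fluorescence viability measurement.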

Chain of Estrogen receptor (Homo sapiens) (P03372 whole entry, looked up): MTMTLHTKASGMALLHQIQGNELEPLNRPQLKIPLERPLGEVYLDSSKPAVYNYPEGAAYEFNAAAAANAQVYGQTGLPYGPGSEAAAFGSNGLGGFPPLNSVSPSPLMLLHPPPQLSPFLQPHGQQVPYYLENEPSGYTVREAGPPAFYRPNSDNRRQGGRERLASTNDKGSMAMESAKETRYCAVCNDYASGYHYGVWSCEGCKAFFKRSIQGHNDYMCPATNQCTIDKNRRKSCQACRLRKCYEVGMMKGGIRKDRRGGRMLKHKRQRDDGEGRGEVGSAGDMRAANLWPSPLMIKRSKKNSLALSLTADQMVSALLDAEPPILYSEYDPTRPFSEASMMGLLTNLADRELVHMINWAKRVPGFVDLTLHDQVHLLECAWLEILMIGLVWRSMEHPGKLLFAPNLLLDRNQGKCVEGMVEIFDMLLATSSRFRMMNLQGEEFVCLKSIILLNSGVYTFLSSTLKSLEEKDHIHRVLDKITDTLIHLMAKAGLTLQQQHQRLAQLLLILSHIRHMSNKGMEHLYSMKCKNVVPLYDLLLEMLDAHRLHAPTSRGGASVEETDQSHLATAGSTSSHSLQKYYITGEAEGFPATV

Consider `Cc1ccc2ccccc2c1[N+](=O)[O-]`, for which the Potency entry in assay [1], in assay [2], in [3], in [4], in assay [5] and in [7] was “inactive” throughout. In addition, the Potency result in assay [8], in assay [9], in assay [10], in [11], in assay [12] and in assay [13] was “inactive” throughout. For the same compound, the Potency entry in [14], in [15] and in assay [17] was “inactive” each time. Also, the compound was classed as inactive in assay [6] and in [16].

As to `Nc1nc(Cl)nc2c1ncn2[C@H]1C[C@H](O)[C@@H](CO)O1`, the Potency result in assay [1], in assay [2], in assay [3], in assay [4], in assay [5] and in [7] was “inactive” throughout. Also, the Potency entry in assay [8], in assay [9], in [10], in assay [11], in assay [12] and in [13] was “inactive” each time. In addition, the Potency result in assay [18], in assay [15], in [19] and in assay [17] was “inactive” each time. Moreover, the compound was called inactive in [6] and in [16].

Turning to `CCOC(OCC)OCC`, the Potency result in [1], in [2], in assay [3], in assay [4], in assay [5] and in assay [7] was “inactive” in each case. The Potency result in assay [8], in [9], in assay [10], in assay [11], in [12] and in assay [13] was “inactive” in each case. Moreover, the Potency entry in assay [14], in assay [15], in assay [19] and in assay [17] was “inactive” throughout. Moreover, the compound was classed as inactive in assay [6] and in [16].

For the compound `COC(=O)Cc1cccc2ccccc12`, the Potency entry in assay [1], in assay [2], in assay [3], in assay [4], in assay [5] and in [7] was “inactive” in each case. For the same compound, the Potency result in [8], in assay [9], in assay [10], in [11], in assay [12] and in assay [13] was “inactive” each time. Further, the Potency entry in [14], in [15], in assay [19] and in assay [17] was “inactive” throughout. For the same compound, the outcome in assay [6] and in [16] was inactive.

With `CC(CCl)OC(C)CCl` (stereo unspecified), the Potency entry in assay [1], in assay [2], in assay [3], in assay [4], in assay [5] and in assay [7] was “inactive” throughout. Also, the Potency result in [8], in assay [9], in [10], in assay [11], in assay [12] and in assay [13] was “inactive” throughout. Besides, the Potency result in [14], in assay [15], in [19] and in assay [17] was “inactive” throughout. The call in [6] and in assay [16] was inactive.

In the case of `CC(C)(C)N`, the Potency entry in assay [1], in [2], in assay [3], in [4], in assay [5] and in [7] was “inactive” throughout. The Potency result in assay [8], in assay [9], in [10], in assay [11], in assay [12] and in assay [13] was “inactive” each time. Also, the Potency entry in assay [14], in assay [15], in assay [19] and in [17] was “inactive” in each case. Besides, the result in [6] was inactive.

For `C=Cc1ccc(C=C)cc1`, the Potency entry in assay [1], in [2], in assay [3], in [4], in [5] and in assay [7] was “inactive” throughout. The Potency entry in assay [8], in assay [9], in [10], in [11], in [12] and in assay [13] was “inactive” in each case. Moreover, the Potency entry in [14], in assay [15], in assay [19] and in [17] was “inactive” in each case. For the same compound, the result in assay [6] and in assay [16] was inactive.

With `OCC(O)c1ccccc1` (stereo unspecified), the Potency result in assay [1], in assay [2], in assay [3], in assay [4], in assay [5] and in assay [7] was “inactive” in each case. Moreover, the Potency entry in assay [8], in assay [9], in assay [10], in assay [11], in [12] and in [13] was “inactive” each time. In addition, the Potency result in [14], in assay [15], in assay [19] and in assay [17] was “inactive” in each case. The outcome in assay [6] and in [16] was inactive.

Consider `COc1ccnc2c1CCCCC2S(=O)c1nc2ccccc2[nH]1` (stereo unspecified), for which the Potency result in assay [1], in assay [2], in assay [3], in assay [4], in [5] and in [9] was “inactive” each time. Further, the Potency result in [10], in [11], in [12], in assay [13], in [14] and in [15] was “inactive” throughout. For the same compound, the Potency entry in [19] and in assay [17] was “inactive” in each case. In addition, the call in [6] and in assay [16] was inactive. Besides, the Potency in [7] is 6.01 µM (active); in assay [8] it was 8.49 µM (active).

Consider `CC(C)=CCCC(C)C=O` (stereo unspecified), for which the Potency result in [1], in [2], in [3], in assay [4], in [5] and in assay [7] was “inactive” in each case. Moreover, the Potency result in assay [8], in assay [9], in assay [10], in assay [11], in assay [12] and in assay [13] was “inactive” in each case. The Potency result in assay [14], in assay [15], in assay [19] and in assay [17] was “inactive” throughout. Moreover, the compound was called inactive in assay [6] and in assay [16].

As to `CNc1ccccc1`, the Potency entry in [1], in assay [2], in assay [3], in assay [4], in assay [5] and in assay [7] was “inactive” in each case. Besides, the Potency result in assay [8], in [9], in [10], in assay [11], in assay [12] and in assay [13] was “inactive” in each case. The Potency entry in [14], in assay [15] and in [17] was “inactive” throughout. The compound was classed as inactive in assay [6] and in assay [16].

`Cc1cc(N)n(-c2ccccc2)n1`: the Potency entry in assay [1], in [2], in assay [3], in [4], in assay [5] and in assay [7] was “inactive” each time. The Potency entry in [8], in assay [9], in assay [10], in [11], in assay [12] and in assay [13] was “inactive” in each case. Moreover, the Potency result in [14], in assay [19] and in [17] was “inactive” each time. The compound was classed as inactive in assay [6] and in [16]. For the same compound, the Potency in assay [15] is 27.3 µM (active).

Take `CC(C)CCCCCOC(=O)CS`: the Potency result in [1], in [2], in assay [3], in assay [4], in [5] and in assay [7] was “inactive” throughout. The Potency result in assay [8], in assay [9], in assay [10], in [11], in [12] and in assay [13] was “inactive” throughout. Moreover, the Potency result in assay [14], in [15] and in assay [17] was “inactive” in each case. The compound was called inactive in assay [6].

Turning to `C/C=C1\[C@H]2C=C(C)C[C@]1(N)c1ccc(=O)[nH]c1C2`, the Potency result in assay [1], in assay [2], in assay [3], in [4], in [5] and in assay [7] was “inactive” each time. Moreover, the Potency result in assay [8], in assay [9], in assay [10], in [11], in assay [12] and in assay [13] was “inactive” each time. Moreover, the Potency entry in assay [18], in assay [15] and in assay [17] was “inactive” throughout. Besides, the compound was classed as inactive in [6] and in assay [16].

(Values after PubChem BioAssay (Tox21).)
